From the supplement of paper PMC8540655 come the findings set out here.

Unmarked numbers belong to inactive results.

One assay concerns Aedes aegypti larvae. Nature of the assay: larval motility relative to same well at 0 h (fraction); higher = more motile (less active compound), active = 0.4 or less. To be noted: 10 µM; 2 h. The method in brief: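 Compounds at 10 µM (1% v/v DMSO) were applied to about 10 Aedes aegypti larvae per well in 100 µL, with every plate including solvent and larvicide control wells. Motility movies were taken with INVAPP at 0, 2 and 24 h, and results are medians of three independent larval batches. Relative motility is each well's score expressed as a fraction of its own first score.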
For the molecule `CCNC(=O)Nc1cn2c(-c3ncc(CC)cn3)cc(-c3cccnc3)cc2n1`, the larval motility is 0.892.

Consider `O=c1nc(N2CCN(CC3CCCCC3)CC2)sc2c([N+](=O)[O-])cc(C(F)(F)F)cc12`, for which the larval motility is 0.712.

With `O=c1cc(Nc2ccc3ccccc3c2)[nH]c(=O)[nH]1`, the larval motility is 0.528.

Take `CSc1ccc2c(c1)C(N1CCN(C)CC1)Cc1ccccc1S2` (centres undefined): the larval motility was 1.08.

On to `CCCC(=O)OCCc1ccccc1`, for which the larval motility was 0.51.

Still in this assay, the particulars now being: 10 µM; 24 h.
`CC1CN(c2ncnc3c2c(-c2ccccc2)cn3-c2ccc(F)cc2)CC(C)O1` (centres undefined): the larval motility is 0.856.

In the case of `c1ccc(-c2nnc3c4ccccc4c(N4CCNCC4)nn23)cc1`, the larval motility was 1.34.

For `O=[N+]([O-])/C(Br)=C/c1ccc(Br)o1`, the larval motility was 0.796.

For the molecule `CN(C)CCNC(=O)c1cccc2cccnc12`, the larval motility was 0.825.

With `O=C1NC(=S)N/C1=C\c1cc(Br)cc(Br)c1O`, the larval motility was 0.843.

As for `Nc1nnnn1CCOc1c2[nH]c3ccc(Cl)cc3c2cc2c1[nH]c1ccc(Cl)cc12`, the larval motility was 1.16.

Take `C[C@@H](NC(=O)c1cccc(-c2c[nH]c(-c3cc4ccccc4cn3)n2)c1)c1ccc(F)cc1`: the larval motility was 0.997.

`O=C(O)c1ccc(-n2nc(-c3ccccc3O)nc2-c2ccccc2O)cc1`: the larval motility was 0.808.

For the molecule `c1cc(CN2CCCNCCNCCCNCC2)ccc1CN1CCCNCCNCCCNCC1`, the larval motility was 0.915.

As to `C[C@@H](c1nc(-c2ccc(C#N)cc2)cs1)[C@](O)(Cn1cncn1)c1ccc(F)cc1F`, the larval motility is 0.498.

Consider `CC(C)(C)NC(=O)N[C@H](C(=O)N1C[C@H]2[C@@H]([C@H]1C(=O)NC(CC1CCC1)C(=O)C(N)=O)C2(C)C)C(C)(C)C` (some centres undefined), for which the larval motility is 0.813.

For the molecule `CCCCCCCc1[nH]c2ccccc2c(=O)c1O`, the larval motility was 0.565.

With `Cc1cc(C)n2nc(C(=O)NS(=O)(=O)c3c(C)cccc3OC(F)(F)F)nc2n1`, the larval motility is 1.13.

Regarding `CC(=O)NC[C@H]1CN(c2ccc(N3CCSCC3)c(F)c2)C(=O)O1`, the larval motility is 1.07.

On to `COc1cc(C2C3=C(CC(C)(C)CC3=O)Nc3ccccc3N2C(C)=O)ccc1OCc1ccccc1` (centres undefined), for which the larval motility is 0.617.

For the molecule `Cc1cccc(C)c1C(=O)Nc1nc(-c2ccccn2)cc2ccccc12`, the larval motility was 1.01.

Take `COc1ccc(C[C@@H](C)[C@@H](C)Cc2ccc(OC)c(OC)c2)cc1OC`: the larval motility was 0.813.

As for `O=C(NCc1ncc(C(F)(F)F)cc1Cl)c1c(Cl)cccc1Cl`, the larval motility is 1.42.

Turning to `N[C@H](CCC(=O)N[C@@H](Cc1c[nH]c2ccccc12)C(=O)O)C(=O)O`, the larval motility is 0.838.

As for `CC1(C)CC(NC(=O)C(=O)Nc2ccc(Cl)cc2)CC(C)(C)N1`, the larval motility was 0.896.

As to `CCc1oc2ccccc2c1C(=O)c1ccc(O)cc1`, the larval motility was 1.17.

For the molecule `NCC(=O)Nc1ccc(-n2nc(C(F)(F)F)cc2-c2ccc3c(ccc4ccccc43)c2)cc1`, the larval motility is 1.81.

Regarding `O=C(c1ccc(F)cc1)N1CCN2C(=O)c3ccccc3C12c1ccccc1` (centres undefined), the larval motility was 0.984.

For the molecule `CC(C)(C)NC(=O)[C@@H]1C[C@@H]2CCCC[C@@H]2CN1C[C@@H](O)[C@H](Cc1ccccc1)NC(=O)[C@H](CC(N)=O)NC(=O)c1ccc2ccccc2n1`, the larval motility was 1.49.

As for `Nc1nc(-c2ccccc2)nc2c1ncn2[C@@H]1O[C@H](COS(=O)(=O)NC(=O)c2ccccc2O)[C@@H](O)[C@H]1O`, the larval motility was 1.04.

As for `CCCCCOc1ccc(/C=C2\Oc3c(ccc(O)c3O)C2=O)c(O)c1`, the larval motility was 1.4.

Consider `NCCCc1ccccc1C(=O)Nc1ncc([N+](=O)O)s1`, for which the larval motility is 0.646.

Take `CC(C)(C)c1ccc(OCCn2nc(C(=O)O)c3ccccc3c2=O)cc1`: the larval motility was 3.46.

For the molecule `O=C(CCCC(F)(F)F)N1CCC(c2nc(-c3nccs3)no2)CC1`, the larval motility is 1.08.

On to `O=C(CSc1nnc(Br)n1-c1ccc(C2CC2)c2ccccc12)Nc1ccc(C(=O)O)cc1Cl`, for which the larval motility was 0.894.

For the molecule `C=C(C)[C@@H]1CC[C@]2(C(=O)O)CC[C@]3(C)[C@H](CC[C@@H]4[C@@]5(C)CC[C@H](O)C(C)(C)[C@@H]5CC[C@]43C)[C@@H]12`, the larval motility was 1.18.

Take `CNCC(=O)OCc1cccnc1N(C)C(=O)OC(C)[n+]1cnn(C[C@](O)(c2cc(F)ccc2F)[C@@H](C)c2nc(-c3ccc(C#N)cc3)cs2)c1` (some centres undefined): the larval motility was 0.736.

In the case of `Cc1nc(-c2ccc(C3N(C)c4ccc(F)cc4C(=O)N3c3ccccc3)s2)cs1` (centres undefined), the larval motility was 0.822.

For `Cc1cc(CCOc2c(C)cc(-c3nnn(C)n3)cc2C)on1`, the larval motility is 0.768.

For the molecule `CCNC(=O)Nc1cn2c(-c3ncc(CC)cn3)cc(-c3cccnc3)cc2n1`, the larval motility was 0.894.

For the molecule `O=c1nc(N2CCN(CC3CCCCC3)CC2)sc2c([N+](=O)[O-])cc(C(F)(F)F)cc12`, the larval motility was 1.04.

In the case of `O=c1cc(Nc2ccc3ccccc3c2)[nH]c(=O)[nH]1`, the larval motility was 0.778.

For the molecule `CSc1ccc2c(c1)C(N1CCN(C)CC1)Cc1ccccc1S2` (centres undefined), the larval motility is 0.827.

On to `CCCC(=O)OCCc1ccccc1`, for which the larval motility is 0.648.
